Reference: PubChem BioAssay
Results filed as inconclusive are left out. Active and inactive are the calls of the source.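 The calls were made as follows, unless noted: active = viability at or below 30% in both replicate assays; inconclusive = viability at or below 30% in just one of the two assays; inactive = the rest.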

Tests used:
[1] = reducers of endogenous Her2 protein level, primary screen, SKBR3 breast tumor cells, AlphaScreen, ATP viability (AID 461;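 active = Her2 level under about 52% in both replicate screens, with viability over 70% of control, limit read from the data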;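 as to Her2 level: lower value means less Her2 protein in the cells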;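 as to viability: percent of carrier control wells set as 100% viability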); settings: 18-24 h, measured here: SKBR3 viability, ATP luminescence, at 10 µM
[2] = biological target: Receptor tyrosine-protein kinase erbB-2 (Homo sapiens) (UniProt P04626); test: as above; settings: 18-24 h, at 10 µM, stronger effect = lower value
Sequence of Receptor tyrosine-protein kinase erbB-2 (Homo sapiens) (P04626 whole entry, looked up): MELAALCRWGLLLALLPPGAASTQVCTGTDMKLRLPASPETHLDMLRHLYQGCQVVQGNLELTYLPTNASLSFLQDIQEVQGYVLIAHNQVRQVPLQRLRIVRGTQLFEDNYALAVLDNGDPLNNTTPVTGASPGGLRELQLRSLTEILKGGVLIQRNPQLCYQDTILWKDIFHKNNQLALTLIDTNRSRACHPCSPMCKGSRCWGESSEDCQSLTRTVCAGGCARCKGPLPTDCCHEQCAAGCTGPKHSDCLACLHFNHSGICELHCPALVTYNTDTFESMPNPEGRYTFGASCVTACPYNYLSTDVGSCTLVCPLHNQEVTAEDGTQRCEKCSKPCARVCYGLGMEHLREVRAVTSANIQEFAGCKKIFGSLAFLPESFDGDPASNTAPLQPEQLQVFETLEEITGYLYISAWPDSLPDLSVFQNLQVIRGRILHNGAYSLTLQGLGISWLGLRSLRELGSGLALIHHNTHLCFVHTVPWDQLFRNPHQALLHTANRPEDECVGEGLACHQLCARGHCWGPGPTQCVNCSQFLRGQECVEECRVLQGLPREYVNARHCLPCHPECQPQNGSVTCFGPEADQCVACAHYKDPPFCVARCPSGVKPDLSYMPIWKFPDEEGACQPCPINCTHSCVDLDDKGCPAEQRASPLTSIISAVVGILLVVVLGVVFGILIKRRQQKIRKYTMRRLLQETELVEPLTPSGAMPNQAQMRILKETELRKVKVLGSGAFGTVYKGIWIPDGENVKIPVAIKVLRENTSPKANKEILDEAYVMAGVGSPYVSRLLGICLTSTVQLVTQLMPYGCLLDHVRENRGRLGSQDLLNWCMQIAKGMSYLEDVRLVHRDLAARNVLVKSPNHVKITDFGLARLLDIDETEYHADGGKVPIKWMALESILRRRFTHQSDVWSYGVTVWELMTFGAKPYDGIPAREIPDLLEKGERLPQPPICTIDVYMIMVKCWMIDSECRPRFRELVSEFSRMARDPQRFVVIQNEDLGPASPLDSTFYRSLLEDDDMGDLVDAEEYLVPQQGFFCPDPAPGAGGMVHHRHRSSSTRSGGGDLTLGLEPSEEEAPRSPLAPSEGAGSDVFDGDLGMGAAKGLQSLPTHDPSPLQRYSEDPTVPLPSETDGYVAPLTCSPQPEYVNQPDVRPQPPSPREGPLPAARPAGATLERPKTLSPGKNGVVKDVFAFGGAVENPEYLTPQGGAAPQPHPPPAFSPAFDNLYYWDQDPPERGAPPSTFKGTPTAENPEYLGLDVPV

[3] = SK-BR-3 cell growth inhibitors, pilot screen, 24 h, human (AID 572;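 active = viability at or below 10% of carrier control in both of two separate runs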;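 also: compound exposure lasted between 18 and 24 h rather than exactly 24 h; 100% = carrier-treated control wells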); settings: SK-BR-3 viability, CellTiter-Glo luminescence, at 10 µM, stronger effect = lower value
[4] = HUVEC growth inhibition – cell-based, human, primary screen (AID 575); settings: HUVEC proliferation, CellTiter-Glo luminescence, 72 h; at 10 µM; stronger effect = lower value;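 also: 100% = median of untreated cell wells with 0.1% DMSO on each plate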
[5] = growth inhibitors of H69AR lung tumor, primary screen, human, duplicate replicates (AID 580;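 active = viability at or under a set limit in both replicates, limit being median viability minus 3 SD, cut at about 48% in these data, passing the limit was not always enough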;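 also: 100% = mean luminescence of untreated wells and 0% = no signal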); settings: H69AR lung tumor cells viability, ATP luminescence, 72 h; at 10 µM; stronger effect = lower value
[6] = reversal of MRP1-mediated doxorubicin resistance, pilot screen, H69AR cells, doxorubicin co-treatment (AID 601;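 active = viability loss from added drug above about 55%, and viability with drug at most 40%, in both replicates, limit read from the data, passing the limit was not always enough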); settings: CellTiter-Glo, 72 h, at 10 µM; for differential viability (reversal): stronger effect = higher value
[7] = 384-well plate pilot, post-Golgi transport modulator project, inhibition of yeast transport mutant growth (AID 636; in the data active = inhibition above about 31%); settings: absorbance 615 nm, about 18 h, stronger effect = higher value
[8] = growth suppression of yeast trafficking mutant, preliminary HTS, modulators of trafficking downstream of Golgi apparatus project, 1536-format plate, OD 615 nm (AID 637; in the data active = inhibition above about 30%); settings: yeast transport mutant growth, absorbance 615 nm, 18 h; stronger effect = higher value
[9] = OD615 S. cerevisiae growth inhibition, permissive medium, pilot counter-assay, permissive growth control for S. cerevisiae lifespan shortening project (AID 705;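 active = growth inhibition above 25% in both replicates, a cutoff set 3 SD above the mean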); settings: OD615, 24 h, at 10 µM, stronger effect = higher value
[10] = Restrictive medium S. cerevisiae growth inhibition, OD615, pilot screen of yeast lifespan reduction project, restrictive growth control (AID 706;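 active = growth inhibition above a set limit, 3 SD over mean compound inhibition, in both replicates, cut at about 43% in these data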;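 also: modified DeaD lifespan yeast strain shifted to restrictive glucose medium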); settings: OD615, 48 h, at 10 µM, stronger effect = higher value
[11] = viability gain of MRP-1-high H69AR cells under doxorubicin, pilot screen, MRP-1 activator project, CellTiter-Glo, duplicate (AID 807;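 active = viability increase at or above a cutoff of the median across tested compounds plus 3 SD, cut at about 8.5% in these data, passing the limit was not always enough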;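 also: compound pretreatment 18-22 h then 72 h combined with doxorubicin; 0% = doxorubicin alone and 100% = vehicle without doxorubicin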); settings: H69AR viability with doxorubicin, CellTiter-Glo luminescence; at 10 µM; stronger effect = higher value
[12] = growth suppression of beta-catenin knockout HCT116, pilot screen, human colon tumor cells (AID 823;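 active = cell viability at or below a set limit in both duplicate runs, the limit being the all-compound median minus 4 SD, cut at about 23% in these data, passing the limit was not always enough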;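 also: 0% = wells killed by 20 µM Hyamine and 100% = untreated DMSO cell wells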); settings: CellTiter-Glo, 60 h, at 10 µM, stronger effect = lower value
[13] = growth suppression of PTEN-deleted HCT116, pilot screen, cell-based, HCT116 clonal line, CellTiter-Glo (AID 824;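 active = viability at or below 27.92% in each of two runs, the all-compound median minus 4 SD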;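 also: 0% = 20 µM Hyamine control and 100% = vehicle cell control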); settings: 60 h, at 10 µM, stronger effect = lower value
[14] = inhibitors of the yeast RAM network, pilot screen, dse1pr::URA3 reporter, 5-FOA selection (AID 869;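 active = inhibition over a set limit, the all-compound mean plus 3 SD, in both replicate runs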;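 also: 0% = DMSO wells with no growth and 100% = 10 µM 1-NA-PP1 with full growth; RAM network block rescues cells from 5-FOA so hits raise OD615 growth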); settings: S. cerevisiae dse1pr::URA3 5-FOA growth, OD615, 2 d; at 10 µM; stronger effect = higher value; strain carries analog-sensitive mutant Cbk1 kinase
[15] = RAM signaling pathway blockade in yeast – S. cerevisiae, Pdr1DBD-CYC8 efflux-inhibited sensitized strain, primary screen (AID 1298;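 active = RAM network inhibition above 8.4% in each of two replicates, 3 SD over the compound average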;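 also: 0% = DMSO untreated cells without growth and 100% = 10 µM 1-NA-PP1 full growth; higher means more yeast growth rescued from 5-FOA killing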); settings: S. cerevisiae cbk1-as DSE1-URA3 strain, 5-FOA growth OD615, 2 d; at 50 µM; stronger effect = higher value
[16] = H69AR cells + 2 uM doxorubicin, measured here: viability with 2 uM doxorubicin, stronger effect = lower value
[17] = H69AR cells, compound alone cytotoxicity

| Structure (SMILES) | viability [1] [%] | Her2 level [2] | viability [3] | viability [4] | viability [5] | differential viability (reversal) ([6]; H69AR cells + 2 uM doxorubicin) | viability [6, 16] [%] | viability [6, 17] [%] | inhibition [7] | inhibition [8] | growth inhibition [9] | growth inhibition [10] | viability increase [11] | viability [12] | viability [13] | inhibition [14] | RAM network inhibition [15] |
| --- | --- | --- | --- | --- | --- | --- | --- | --- | --- | --- | --- | --- | --- | --- | --- | --- | --- |
| Cc1nc2ccc(S(=O)(=O)NC(C(=O)NCc3cccs3)C(C)C)cc2s1 (centres undefined) | 88.5 | 116% (inactive) | 88.5% (inactive) | 97.9% (inactive) | 111% (inactive) | 18.2% (inactive) | 92.6 | 111 | -5% (inactive) | -2.67% (inactive) | -3.81% (inactive) | -9.54% (inactive) | -0.45% (inactive) | 102% (inactive) | 99.6% (inactive) | 2.96% (inactive) | 5.02% (inactive) |
| COc1cccc(C(=O)OCn2nnc3ccccc3c2=O)c1OC | 85.5 | 102% (inactive) | 85.5% (inactive) | 97.7% (inactive) | 86.9% (inactive) | -22% (inactive) | 109 | 86.9 | -2.67% (inactive) | -3.67% (inactive) | 8.45% (inactive) | 5.07% (inactive) | 0.09% (inactive) | 96.5% (inactive) | 99.9% (inactive) | 2.57% (inactive) | -0.62% (inactive) |
| Cc1ccc2oc(=O)c3cnn(CC(=O)NCCC(C)C)c3c2c1 | 84.5 | 102% (inactive) | 84.5% (inactive) | 95.2% (inactive) | 88.1% (inactive) | 15.4% (inactive) | 72.6 | 88.1 | -0.26% (inactive) | -1.67% (inactive) | 2.22% (inactive) | -6.28% (inactive) | -1.72% (inactive) | 105% (inactive) | 100% (inactive) | 1.22% (inactive) | 6.67% (inactive) |
| CC(=O)Nc1ccc(N=Cc2ccc[nH]2)cc1 | 97.5 | 87.5% (inactive) | 97.5% (inactive) | 95.3% (inactive) | 88.5% (inactive) | -1.47% (inactive) | 90 | 88.5 | 1.28% (inactive) | -5.5% (inactive) | -11.4% (inactive) | -5.65% (inactive) | -1.9% (inactive) | 90.7% (inactive) | 92.8% (inactive) | 0.435% (inactive) | 3.68% (inactive) |
| COC(=O)C(C)Sc1nnc2n(-c3cccc(C)c3)c(=O)c3c4c(sc3n12)CCCC4 (centres undefined) | 87.5 | 112% (inactive) | 87.5% (inactive) | 86.8% (inactive) | 83.1% (inactive) | 64.7% (active) | 18.4 | 83.1 | 2.53% (inactive) | 2% (inactive) | -9.47% (inactive) | 16.4% (inactive) | -1.93% (inactive) | 89.5% (inactive) | 85.5% (inactive) | 0.06% (inactive) | 1.84% (inactive) |
| CCCCOCCCNC(=O)c1ccc(NC(C)=O)cc1 | 108 | 133% (inactive) | 108% (inactive) | 86.3% (inactive) | 96.6% (inactive) | 10% (inactive) | 86.6 | 96.6 | 1.04% (inactive) | -10.7% (inactive) | -9.19% (inactive) | -26.5% (inactive) | 0.09% (inactive) | 104% (inactive) | 97.4% (inactive) | 1.42% (inactive) | -0.63% (inactive) |
| CCCc1cc(C(=O)Nc2sc3c(c2C#N)CCC3)no1 | 86.5 | 77.5% (inactive) | 86.5% (inactive) | 58% (inactive) | 29.8% (active) | -25.9% (inactive) | 55.6 | 29.8 | -2.05% (inactive) | -4.5% (inactive) | 4.12% (inactive) | 0.215% (inactive) | -2.05% (inactive) | 92.2% (inactive) | 87.1% (inactive) | -0.06% (inactive) | -1.49% (inactive) |
| O=C(Nc1ccc2snnc2c1)N1CCN(c2ccccc2)CC1 | 81.5 | 86% (inactive) | 81.5% (inactive) | 75.4% (inactive) | 85.3% (inactive) | -7.63% (inactive) | 92.9 | 85.3 | -0.38% (inactive) | -2.33% (inactive) | -13.7% (inactive) | -17.1% (inactive) | -2.11% (inactive) | 85.2% (inactive) | 79.4% (inactive) | 1.3% (inactive) | 5.24% (inactive) |
| CN1CCN(CCCNC(=O)Cn2ncc3c4ccccc4n(C)c3c2=O)CC1 | 84 | 129% (inactive) | 84% (inactive) | 82.7% (inactive) | 86% (inactive) | -8.1% (inactive) | 94.1 | 86 | 1.15% (inactive) | 10.8% (inactive) | -16.9% (inactive) | -28.7% (inactive) | -1.44% (inactive) | 92.9% (inactive) | 100% (inactive) | 3.37% (inactive) | 4.04% (inactive) |
| Cc1cc2nc(-c3ccco3)cc(C(F)(F)F)n2n1 | 93.5 | 90% (inactive) | 93.5% (inactive) | 102% (inactive) | 93.3% (inactive) | 6.71% (inactive) | 86.6 | 93.3 | 1.28% (inactive) | 8.17% (inactive) | -17.4% (inactive) | -8.99% (inactive) | 1.14% (inactive) | 105% (inactive) | 105% (inactive) | 1.89% (inactive) | 2.83% (inactive) |
| CCOC(=O)C(CC)(CCC(=O)O)c1csc(N)n1 (centres undefined) | 99 | 98.5% (inactive) | 99% (inactive) | 101% (inactive) | 102% (inactive) | 7.83% (inactive) | 94.2 | 102 | -8.4% (inactive) | -2.74% (inactive) | -4.72% (inactive) | -9.94% (inactive) | -1.31% (inactive) | 96.8% (inactive) | 98.3% (inactive) | 0.94% (inactive) | -1.93% (inactive) |
| Cc1cc(C)cc(N(CC(=O)NC2CCC(C)CC2)S(=O)(=O)c2c(C)noc2C)c1 (centres undefined) | 104 | 101% (inactive) | 104% (inactive) | 94% (inactive) | 88.1% (inactive) | 4.2% (inactive) | 83.8 | 88.1 | -3.59% (inactive) | -5.67% (inactive) | -23.2% (inactive) | -18.5% (inactive) | -1.82% (inactive) | 97.5% (inactive) | 94.9% (inactive) | 2.36% (inactive) | 11.3% (inactive) |
